In all, about 11,000 compounds went through this assay and about 310 (2.8%) were called active. No stated cut-off is given here; in the data, active means activity change below about -85%; inactive means the rest. Shown is part of a subset that was picked to be rich in actives.
Test system: intestinal alkaline phosphatase [Mus musculus]
Test: mouse intestinal phosphatase enzyme activation – biochemical, luminescence, single concentration, confirmation (AID 434970)
Conditions: purified mouse IAP, CDP-Star luminescence, 30 min, at 10 µM; activation factor: measured here: IAP activation factor, stronger effect = higher value; activity change, negative = activation: stronger effect = lower value

Row | Compound | activation factor | activity change, negative = activation
1 | S=C(NCc1cccnc1)Nc1cc(Cl)cc(Cl)c1 | 1.38 | -38.4% (inactive)
2 | O=C(CSc1nnc(-c2cccs2)n1-c1cccc(Cl)c1)c1cccc2c1OCCO2 | 0.901 | 9.9% (inactive)
3 | CCOc1ccc(NC(=O)Nc2ccc3c(c2)N(C)C(=O)CS3)cc1 | 1.29 | -29.2% (inactive)
4 | O=C(Nc1cccc(Cl)c1)Nc1cc(S(=O)(=O)N2CCCCC2)ccc1Cl | 2.08 | -108% (active)
5 | Cn1c(=O)c2c(nc(NC3CCCCC3)n2CC(=O)C23CC4CC(CC(C4)C2)C3)n(C)c1=O | 5.65 | -465% (active)
6 | COc1ccccc1-c1cc(C(F)(F)F)nc(N2CCCC2)n1 | 0.939 | 6.15% (inactive)
7 | C[C@H](CO)N1C[C@H](C)[C@@H](CN(C)S(=O)(=O)c2ccc(F)cc2)Oc2ccc(NC(=O)Nc3ccc4c(c3)OCO4)cc2C1=O | 1.82 | -81.6% (inactive)
8 | CN1CCN(C(=O)c2ccc3c(c2)OCCO3)CC1 | 0.959 | 4.15% (inactive)
9 | CCOc1ccc(CN2CCC(n3nccc3NC(=O)CCCc3ccccc3)CC2)cc1 | 1.83 | -83% (inactive)
10 | Cc1ccc(NC(=O)Nc2ccc3c(c2)N(C)C(=O)CS3)cc1C | 1.92 | -91.7% (inactive)
11 | Cc1ccc(OCCCC(=O)Nc2nncs2)cc1 | 1 | -0.3% (inactive)
12 | COc1cc(NC(=O)c2ccccc2)cc(OC)c1 | 0.99 | 0.95% (inactive)
13 | O=C(CC(Nc1ccc(F)cc1)C(=O)O)c1ccccc1 (configuration not stated) | 0.959 | 4.1% (inactive)
14 | Cc1cc(C)cc(NC(=S)NCc2ccc3c(c2)OCO3)c1 | 1.81 | -80.9% (inactive)
15 | Cc1nn(C)cc1CNC(=O)Nc1ccc(Cl)cc1 | 1.32 | -31.6% (inactive)
16 | CC(CNC(=S)Nc1cc(F)cc(F)c1)CSc1ccc(Cl)cc1 (configuration not stated) | 1.3 | -29.9% (inactive)
17 | C#CCOCCOCCOCCNc1nc(N2CCN(C(=O)CCCCCCCCCCNC(=O)[C@H](CCCN=C(N)N)n3cc(C[C@@H](C)CC)nn3)CC2)nc(N2CCN(C(=O)CCCCCCCCCCNC(=O)[C@@H]([C@H](C)CC)n3cc(CCCCCN)nn3)CC2)n1 | 6.19 | -519% (active)
18 | CC[C@]12c3[nH]c4ccc(Cl)cc4c3CCN1C(=O)[C@@H](CC(=O)NC(C)(C)C)C[C@@H]2C(=O)N1CCN(C(=O)c2ccco2)CC1 | 1.14 | -13.7% (inactive)
19 | COc1ccc(NC(=O)c2ccco2)cc1NC(=O)c1cccc(OC(C)C)c1 | 0.934 | 6.55% (inactive)
20 | COCC(=O)NC1CC2CCCC(C1)N2Cc1ccccc1 (configuration not stated) | 1.08 | -8.2% (inactive)
21 | Cc1ccc(S(=O)(=O)N(C)C[C@@H]2Oc3ccc(NC(=O)Nc4cccc5ccccc45)cc3C(=O)N([C@H](C)CO)C[C@H]2C)cc1 | 2.13 | -113% (active)

Row | Compound | activation factor | activity change, negative = activation
22 | COCCOC(=O)c1c(C)n(C)c2ccc(OC(=O)C3CC3)cc12 | 1.07 | -7.45% (inactive)
23 | Cc1nn(C)c(C)c1NC(=O)Nc1ccc(Cl)c(Cl)c1 | 1.62 | -62.2% (inactive)
24 | O=C(NCC1CCN(Cc2cccc(Cl)c2)CC1)Nc1ccccc1Cl | 2.17 | -118% (active)
25 | O=C(Nc1cccc(Cl)c1)Nc1nc(-c2ccc(Cl)cc2)cs1 | 2.1 | -110% (active)
26 | CCOC(=O)c1ccc(NC(=O)NCc2ccc(OC)cc2)cc1 | 1.49 | -49% (inactive)
27 | COc1cccc(OC)c1C(=O)Nc1cccc(C(C)=O)c1 | 0.983 | 1.65% (inactive)
28 | O=C(CN1C(=O)C2CC=CCC2C1=O)Nc1ccc(S(=O)(=O)NC2=NCCCCC2)cc1 (configuration not stated) | 0.903 | 9.65% (inactive)
29 | COC(=O)c1ccc(N2CCN(C)CC2)c(NC(=O)c2cc3ccccc3o2)c1 | 1.03 | -3.1% (inactive)
30 | Cc1cc(C)cc(NC(=S)NCCN(C2CCCCC2)C2CCCC2)c1 | 1.28 | -28.3% (inactive)
31 | C[C@]12c3[nH]c4ccc(Cl)cc4c3CCN1C(=O)[C@@H](CC(=O)NCc1cccc(C(F)(F)F)c1)C[C@@H]2C(=O)N1CCCCC1 | 1.26 | -26.2% (inactive)
32 | O=C(Nc1cccc(F)c1)N1CCN(C/C=C/c2ccccc2)CC1 | 0.988 | 1.15% (inactive)
33 | C1=C[C@H]2CC[C@@H]1N(c1ccccc1)O2 | 0.976 | 2.4% (inactive)
34 | COc1ccc(NC(=O)C2CCCN2c2ccc(OC)c(OC)c2)cc1OC (configuration not stated) | 1.14 | -14.2% (inactive)
35 | C=CCC1[C@H](C)[C@H]2[C@@H]3CC[C@@H](C3)[C@H]2CN1S(=O)(=O)c1ccc(C)cc1 (some centres not stated) | 1.12 | -11.8% (inactive)
36 | O=C(Nc1ccc(Cl)cc1Cl)NC1CCN(S(=O)(=O)c2ccc(F)cc2)CC1 | 2.16 | -116% (active)
37 | CCc1nc2sc3c(c2c(=O)n1N)CCC3 | 0.913 | 8.65% (inactive)
38 | Cc1ccc(OC(F)F)c(NC(=O)Nc2cccc(C(F)(F)F)c2)c1 | 1.6 | -60.4% (inactive)
39 | CSc1nc2n(n1)C(c1cccc(F)c1)C(C(=O)Nc1ccc(C)cc1C)=C(C)N2 (configuration not stated) | 0.93 | 6.95% (inactive)
40 | O=C(Nc1cnn(Cc2ccc(Cl)c(Cl)c2)c1)C12CC3CC(CC(C3)C1)C2 | 1.17 | -16.9% (inactive)
41 | Cc1csc(C(=O)O)c1-n1cccc1 | 0.908 | 9.2% (inactive)
